The campaign covered roughly 16,000 compounds. About 4,000 (25%) were called active. About 26% were inconclusive and are not listed. The call rests on the fitted dose curve; in most records, active means well fitted curve in the direction sought with a large enough effect; inconclusive means small, poorly fitted or top-dose-only effect, or effect the other way; inactive means no such curve, though single readings can be large or run the other way. A selection follows.
target: Cytochrome P450 2C9 (Homo sapiens) (UniProt P11712); experiment: Cytochrome panel assay with activity outcomes; conditions: recombinant CYP, pro-luciferin dealkylation, luminescence, p450-cyp2c9; series mostly up to 57.1 µM; activity, negative = inhibition: at the top concentration
On the % scale 0 is the no-effect control and ±100 the full control effect.

Chain of Cytochrome P450 2C9 (Homo sapiens) (P11712 whole entry, looked up): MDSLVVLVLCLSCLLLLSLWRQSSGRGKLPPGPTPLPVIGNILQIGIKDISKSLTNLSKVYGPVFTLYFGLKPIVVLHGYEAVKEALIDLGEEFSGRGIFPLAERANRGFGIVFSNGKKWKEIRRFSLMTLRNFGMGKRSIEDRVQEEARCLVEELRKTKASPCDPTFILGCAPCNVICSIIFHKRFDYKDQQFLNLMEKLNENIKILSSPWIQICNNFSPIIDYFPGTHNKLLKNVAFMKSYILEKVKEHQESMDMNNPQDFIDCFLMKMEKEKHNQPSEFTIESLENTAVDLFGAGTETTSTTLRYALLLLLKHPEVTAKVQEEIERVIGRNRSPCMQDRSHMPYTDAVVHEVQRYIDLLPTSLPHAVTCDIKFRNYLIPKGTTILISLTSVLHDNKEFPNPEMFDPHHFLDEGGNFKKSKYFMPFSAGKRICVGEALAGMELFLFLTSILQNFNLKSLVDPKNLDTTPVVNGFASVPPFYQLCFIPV

Compound	activity, negative = inhibition	AC50
Cc1c(Cl)cccc1NC(=O)CCC(=O)NNC(=O)c1ccco1	-25.4% (inactive)	–
Cc1ccc(S(=O)(=O)NNc2ccccc2)cc1	–	8.91 µM (active)
c1cnc(Nc2nc(-c3ccc4ccccc4c3)cs2)nc1	-7.88% (inactive)	–
O=C(O)C[n+]1ccccc1	6.61% [at 11.4 µM] (inactive)	–
COc1ccccc1OCCCOc1ccc([N+](=O)[O-])cc1Cl	–	11.2 µM (active)
CO[C@H]1COC(=O)C/C=C\[C@H](C)COC(=O)[C@@H](C)NC(=O)C/C=C\[C@@H]1C	-24.8% [at 11.4 µM] (inactive)	–
C/C(=N/OC(=O)c1cccc(Cl)c1)c1nccs1	-18.8% (inactive)	–
Cc1noc(C)c1-c1ccc2ncnc(NCCN3CCOCC3)c2c1	-1.53% [at 2.29 µM] (inactive)	–
O=C1Cc2c([nH]c3ccc(Br)cc23)-c2ccccc2N1	-8.75% (inactive)	–
CC(C)CCNc1ncnc2[nH]ncc12	6.22% [at 11.4 µM] (inactive)	–
Fc1ccc(Nc2ccnc(-c3ccccc3C(F)(F)F)n2)cc1	-26.8% [at 2.29 µM] (inactive)	–
COc1ccc(-c2oc3ccccc3c(=O)c2OC(=O)c2ccc(C)cc2)cc1	–	1.26 µM (active)
COCCCCC(=NOCCN)c1ccc(C(F)(F)F)cc1	–	3.98 µM (active)
COC(=O)[C@@]1(Cc2ccc(F)cc2)[C@H]2c3cc(C(=O)N4CCCC4)n(Cc4ccccc4)c3C[C@H]2CN1C(=O)c1ccccc1	–	3.98 µM (active)
CSc1ccc(CNc2ccc(Cl)cc2)cc1	–	6.31 µM (active)
CCCc1nnc(NC(=O)CCC(=O)NCc2ccccc2OC)s1	-27% (inactive)	–
Clc1ccccc1-c1nc(NC2CCNCC2)c2ccccc2n1	2.89% [at 2.29 µM] (inactive)	–
Cc1ccccc1Oc1ncnc2oc(-c3ccccc3)cc12	–	3.98 µM (active)
COc1ccc2c3c([nH]c2c1)[C@H]1C[C@@H]2[C@@H](C[C@@H](O)[C@H](OC)[C@H]2C(=O)O)CN1CC3	4.43% [at 11.4 µM] (inactive)	–
O=C(N/N=C/C=C/c1ccccc1)c1cc2c(ccc3ccccc32)o1	-29.8% (inactive)	–

Compound	activity, negative = inhibition	AC50
COc1cc(OC)nc(NC(C)=O)n1	-11% (inactive)	–
Cc1noc(C)c1-c1ccc2ncnc(NC3CCNCC3)c2c1	14.5% [at 2.29 µM] (inactive)	–
Cc1ccccc1NC(=O)/C(=C/c1ccccc1)c1ccccc1	–	7.94 µM (active)
Cc1noc(NS(=O)(=O)c2ccc(N)cc2)c1C	2.14% [at 25.6 µM] (inactive)	–
COc1ccc(-n2c(=O)c(-c3cccs3)nc3cnc(N4CCN(C)CC4)nc32)cc1	4.17% (inactive)	–
COc1ccccc1CNC(=O)c1cc2c(C)nn(Cc3ccc(F)cc3)c2s1	–	2.24 µM (active)
Cc1ccccc1Oc1ncnc2sccc12	8.31% (inactive)	–
COc1ccc(NC(=O)N2CCCC3(CCN(C(=O)c4cnccn4)CC3)C2)cc1	1.74% (inactive)	–
CCOC(=O)c1c(NC(=O)C2C3CCC(O3)C2C(=O)O)sc(C)c1-c1ccc(C)cc1 (centres undefined)	12.3% (inactive)	–
CCOc1cc(C2CC(=O)c3c(ccc4ccccc34)N2)ccc1O (centres undefined)	–	3.16 µM (active)
O=C(O)COC(=O)Cc1ccccc1Nc1c(Cl)cccc1Cl	–	1.58 µM (active)
O=C1NCCCC1C(=O)Nc1ccccc1C(F)(F)F (centres undefined)	-18.4% (inactive)	–
Cn1cc(-c2nc3cnc(Oc4ccccc4)nc3n(C3CC3)c2=O)c2ccccc21	-16.2% (inactive)	–
O=C(Oc1ccc(OC(=O)c2ccco2)c(S(=O)(=O)c2ccc(Br)cc2)c1)c1ccco1	–	0.708 µM (active)
CCOC(=O)c1cccc(C(=O)OCC)n1	-2.66% (inactive)	–
O=C(Nc1ccccc1)N1CC[C@@]2(CCCN(C(=O)c3cnccn3)C2)C1	1.31% (inactive)	–
O=c1cc(N2CCCCC2)c(-c2ccccc2)nn1Cc1ccccc1Cl	–	20 µM (active)
O=C(NOC(=O)c1cc(Br)ccc1Cl)c1cccs1	-29.8% (inactive)	–
CCOC(=O)CSc1n[nH]c(NC(=O)c2ccccc2)n1	-20.3% (inactive)	–
Cc1nc2cnc(N3CCN(C)CC3)nc2n(CCc2ccccc2)c1=O	0.67% (inactive)	–

Compound	activity, negative = inhibition	AC50
Cc1c(C(=O)NC2CCCc3ccccc32)oc2ccc(S(=O)(=O)N3CCOCC3)cc12 (centres undefined)	–	7.08 µM (active)
CCN1CCN(c2nc(-c3ccccn3)nc3ccccc23)CC1	-23.3% (inactive)	–
CS(=O)(=O)Nc1cccc(-c2ccc3ncnc(N4CCNCC4)c3c2)c1	-12.1% [at 2.29 µM] (inactive)	–
COc1cccc(-c2nc(NCc3cccnc3)c3ccccc3n2)c1	-29.9% [at 2.29 µM] (inactive)	–
CCOC(=O)c1cc(C#N)c(Oc2ccccc2OC)nc1-c1ccccc1	–	7.08 µM (active)
N#Cc1ccc(CN2CCC3(CC2)CCN(C(=O)c2ccncc2)CC3)cc1	-1.7% (inactive)	–
Cc1cc(C(=O)NCc2ccccc2)no1	-34.4% (inactive)	–
CC(C)CN(Cc1c(O)ccc2c3c(c(=O)oc12)CCC3)CC(C)C	–	28.2 µM (active)
COc1ccc(C(=O)Nc2cccc3c2C(=O)NC3=O)cc1S(=O)(=O)N1CCOCC1	-11.3% (inactive)	–
CO[C@@H]1COC(=O)[C@H]2CCCN2C(=O)C/C=C\[C@@H](C)[C@H](OC)COC(=O)[C@H]2CCCN2C(=O)C/C=C\[C@H]1C	-0.816% [at 11.4 µM] (inactive)	–
CC(C)OP(=O)(OC(C)C)C(NC(=O)c1ccc(Br)cc1)c1ccccc1 (centres undefined)	–	10 µM (active)
COCCNc1nc(-c2ccc(C(=O)N(C)C)cc2)nc2ccccc12	-2.68% [at 2.29 µM] (inactive)	–
Cc1nc2ccccc2n1CC(=O)N/N=C\c1ccccn1	-16% (inactive)	–
COC(=O)N1CCC2(CC1)CN(C(=O)Nc1cccc(C#N)c1)C2	-16.4% (inactive)	–
CC(=O)OC[C@H]1O[C@@H](O/N=C2/[C@H]3O[C@@H]3[C@@H](O)[C@H]3[C@H]2CCn2c(=O)n(-c4ccccc4)c(=O)n23)[C@H](OC(C)=O)[C@@H](OC(C)=O)[C@@H]1OC(C)=O	10.3% [at 11.4 µM] (inactive)	–
C[C@@H](c1ccccc1)N1C(=O)[C@H]2[C@@H]3[C@H](O)C=CC(=O)[C@H]3CC[C@H]2C1=O	3.06% [at 11.4 µM] (inactive)	–
O=C(c1ccc(F)cc1)C1CCN(C(=S)Nc2ccccc2)CC1	–	8.91 µM (active)
O=C(NC(Cc1ccccc1)C(=O)O)/C(=C\c1ccco1)NC(=O)c1ccc(Br)cc1 (centres undefined)	–	15.8 µM (active)
O=C(c1cccc(F)c1)N1CCC2(CCN(Cc3ccncc3)CC2)CC1	–	2.51 µM (active)

From PubChem BioAssay AID1851 (National Center for Advancing Translational Sciences (NCATS), 2009)
